Test results: PubChem BioAssay (NCI)
Compounds without any hit were thinned out: in the full panel of roughly 83,000, 20% have a hit.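 Method: cells in 96-well plates; compound added at one concentration; 48 h incubation; percent growth measured; values under 10 scored active.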 Calls of active or inactive are those of the source.

What follows are molecules tested on SF-295 CNS (assay: NCI-60 one-dose screen, 48 h (100 = growth as untreated, 0 = no growth, -100 = all killed)). Settings: 10 µM unless noted.
In the case of `CCCCC1CCCC12NC(=O)NC2=O` (configuration not stated), the growth is reported as 109% (inactive). `COc1ccc2c(c1)c(-c1nn3cc(-c4cccs4)nc3s1)cn2C` was tested, and the growth was 66.9% (inactive). In the case of `COc1ccc([C@H]2c3cc(OC)c(OC)cc3C=C(C=O)C2CO)cc1OC` (some centres not stated), the growth is reported as 12.7% (inactive). For `C/C(=N/NC(N)=S)c1sc(Nc2cccc(Cl)c2)nc1C`, the growth was 88.7% (inactive). With `Cc1cccc2c3c(sc12)C(c1ccc(F)cc1)C(C#N)=C(N)O3` (configuration not stated) the growth was 5.18% (active). With `COc1cc(C(=O)c2cnc(-c3cccc4[nH]ccc34)[nH]2)cc(OC)c1OC` the growth was 21.6% (inactive). `COc1ccc(C(=S)N2CCN(c3cccc(C)c3)CC2)cc1OC` was tested, and the growth was 57.4% (inactive). For `CCOC(=O)/C(C#N)=C\Nc1ccc2ncnc(Nc3ccc(Cl)cc3Cl)c2c1`, the growth was 82.2% (inactive). `Cc1nn(-c2ccccc2)c(-n2ccnc2)c1/C=N/Nc1nc(-c2ccc(F)cc2)cs1` was tested, and the growth was 77.3% (inactive). With `Cc1cc(=O)oc2cc(OC(=O)N3CCN(C)CC3)ccc12` the growth was 104% (inactive). In the case of `COc1cc(/C=C/c2c(C(C)=O)c(C)nc3ccccc23)cc(OC)c1OC`, the growth is reported as 20.1% (inactive). With `NS(=O)(=O)c1ccc(-n2nc(-c3ccc(Cl)cc3)c3ccccc3c2=O)cc1` the growth was 97.3% (inactive). In the case of `COc1ccc(C(=O)C[C@]2(O)C(=O)Nc3c(Cl)ccc(Cl)c32)cc1`, the growth is reported as 4.67% (active). `O=c1[nH][n+](-c2ccc(Br)cc2)no1` was tested, and the growth was 21.3% (inactive). With `COc1cc2cc(Oc3ccc(NC(=O)Nc4ccc(Cl)c(Cl)c4)cc3)c(C)nc2cc1OCCN1CCOCC1` the growth was 80.1% (inactive). In the case of `C#C[C@]1(O)CC[C@H]2[C@@H]3CC=C4c5sc(Nc6ccccc6)nc5CC[C@]4(C)[C@H]3CC[C@@]21C`, the growth is reported as -56.4% (active). In the case of `CCCCCCCCCCCCCCCCCCOc1ccc(CC(=O)OCC[N+](C)(C)C)cc1`, the growth is reported as 97.6% (inactive). For `Cc1ccc(-c2nc3c(c(-c4ccccc4)nn3-c3ccccc3)c(-c3ccc(O)cc3)c2C#N)cc1`, the growth was -20.9% (active). In the case of `CN(C)CCS(=O)(=O)Nc1cc(-c2ccc3ncc(C#N)c(Nc4ccc(F)c(Cl)c4)c3c2)cnc1Cl`, the growth is reported as -19% (active). For `O=C(Nc1ccc(I)cc1F)c1cc(I)ccc1O`, the growth was -34% (active). In the case of `C/C=C(\C)C(=O)N[C@H]1[C@@H](OC(C)=O)C[C@]2(C)C3CC[C@@]4(C)C(CC[C@@H]4C(C)N(C)C)C3CCC2[C@H]1O` (some centres not stated), the growth is reported as 78.2% (inactive). With `COc1ccc2[nH]c(-c3ccccc3)c(/C=C(\C#N)S(=O)(=O)c3ccccc3)c2c1` the growth was 43.2% (inactive). `NCCNc1nc2ccccc2c2c(=O)c3cccc(F)c3sc12` was tested, and the growth was 91.7% (inactive). In the case of `Nc1nc2ccccc2c2c(=O)c3cc(F)ccc3sc12`, the growth is reported as 100% (inactive). `O=C1CN(CCN2CC(=O)N(Cc3ccccc3)C(=O)C2)CC(=O)N1Cc1ccccc1` was tested, and the growth was 109% (inactive). With `COc1ccc(-c2[nH]c3ccc(OC)cc3c2/C=C(\C#N)S(=O)(=O)c2ccccc2)cc1` the growth was 10.6% (inactive). In the case of `CN1C(=O)N(C)C2Nn3c(s/c(=C\c4ccccc4)c3=O)=NC21` (configuration not stated), the growth is reported as 104% (inactive). In the case of `Nc1ccc(Sc2ccc([N+](=O)[O-])c3nonc23)cc1`, the growth is reported as 96.9% (inactive). In the case of `CS(=O)(=O)Nc1cc(-c2ccc3ncnc(Nc4cccc(Cl)c4F)c3c2)cnc1Cl`, the growth is reported as 34.7% (inactive). `CCCCNC(=O)Oc1ccc(/C(=C(\C)c2ccc(Cl)cc2)c2ccc(OCCN3CCCCC3)cc2)cc1` was tested, and the growth was 91.7% (inactive). For `CCCSc1nc2ccc(C)cc2cc1/C=[N+](\[O-])c1ccccc1`, the growth was 98.8% (inactive). In the case of `C[C@H]1[C@H]2[C@H]3CC[C@@H]4[C@@]5(C)CC[C@H](O)C(C)(C)[C@@H]5CC[C@@]4(C)[C@]3(C)CC[C@]23CO[C@]1(C)[C@@H](C(=O)/C=C\c1cccnc1)C3`, the growth is reported as 79.9% (inactive). With `Cc1onc2c(-c3ccccc3)n[nH]c(=O)c12` the growth was 97.1% (inactive). `COc1cc(/C=C/C(=O)/C=C/c2cc(OC)c3c(c2OC)OCO3)c(OC)c2c1OCO2` was tested, and the growth was 89.7% (inactive). `O=C1/C(=C/c2ccccc2[N+](=O)[O-])Oc2ccc(O)c(O)c21` was tested, and the growth was 85.2% (inactive). In the case of `CC1=C(C)C(=O)C(Nc2cccc(C(=O)OC(C)(C)C)c2)=C(Br)C1=O`, the growth is reported as 101% (inactive). For `NS(=O)(=O)c1ccc(N=Nc2ccc(-c3nn4cc(-c5ccccc5)nc4s3)cc2)cc1`, the growth was 96.5% (inactive).
